Results taken from the supplement of paper PMC9694430.

What was measured:
Assay in all cases: thermal shift delta Tm vs DMSO control; higher = stronger stabilization (binding)
Conditions in all cases: 12.5 µM; protein concentration 2 µM
LOC_OS02G45750-cb003 = tested on: LOC_OS02G45750-cb003
How it was run: (§1)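 Compounds dissolved in DMSO were added to purified rice kinase domain constructs, which had been expressed in E. coli, for differential scanning fluorimetry. Each well held 19.5 μl of 2 μM kinase in 100 mM potassium phosphate pH 7.5, 150 mM NaCl, 10% glycerol and 5 × SYPRO Orange. Fluorescence was followed from 25°C to 95°C at a rate of 0.05°C/s. Shifts in Boltzmann-fitted melting temperature are triplicate means relative to DMSO-only protein.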

LOC_OS02G54510-cb004 = tested on: LOC_OS02G54510-cb004
How it was run: as §1

LOC_OS03G04050-cb001 = tested on: LOC_OS03G04050-cb001
How it was run: as §1

LOC_OS03G12390-cb001 = tested on: LOC_OS03G12390-cb001
How it was run: as §1

LOC_OS03G27990-cb004 = tested on: LOC_OS03G27990-cb004
How it was run: as §1

LOC_OS03G50450-cb001 = tested on: LOC_OS03G50450-cb001
How it was run: as §1

LOC_OS03G50810-cb003 = tested on: LOC_OS03G50810-cb003
How it was run: as §1

LOC_OS04G35114-cb001 = tested on: LOC_OS04G35114-cb001
How it was run: as §1

LOC_OS04G38480-cb003 = tested on: T1, LOC_OS04G38480-cb003
T1 sequence (whole entry): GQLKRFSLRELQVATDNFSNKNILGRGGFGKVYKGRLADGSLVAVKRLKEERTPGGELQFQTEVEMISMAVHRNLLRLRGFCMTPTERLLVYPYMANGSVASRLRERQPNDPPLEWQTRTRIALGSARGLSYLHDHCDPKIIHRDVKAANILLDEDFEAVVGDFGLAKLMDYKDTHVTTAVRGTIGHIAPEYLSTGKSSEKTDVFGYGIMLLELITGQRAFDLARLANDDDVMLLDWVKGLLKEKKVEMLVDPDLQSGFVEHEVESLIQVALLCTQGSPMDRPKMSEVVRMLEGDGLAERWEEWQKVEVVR
How it was run: as §1

LOC_OS04G41100-cb001 = tested on: T2, LOC_OS04G41100-cb001
T2 sequence (whole entry): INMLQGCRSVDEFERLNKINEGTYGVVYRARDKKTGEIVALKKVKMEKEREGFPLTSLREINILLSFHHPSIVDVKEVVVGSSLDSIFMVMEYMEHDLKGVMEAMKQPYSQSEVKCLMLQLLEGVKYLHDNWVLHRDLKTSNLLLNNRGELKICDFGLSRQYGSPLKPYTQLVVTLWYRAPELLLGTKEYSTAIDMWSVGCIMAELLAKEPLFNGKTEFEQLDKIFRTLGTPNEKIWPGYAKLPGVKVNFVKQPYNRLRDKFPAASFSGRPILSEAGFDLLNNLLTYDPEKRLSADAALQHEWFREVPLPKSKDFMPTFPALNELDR
How it was run: as §1

LOC_OS04G57630-cb004 = tested on: LOC_OS04G57630-cb004
How it was run: as §1

LOC_OS05G07850-cb002 = tested on: LOC_OS05G07850-cb002
How it was run: as §1

LOC_OS05G16824-cb004 = tested on: LOC_OS05G16824-cb004
How it was run: as §1

LOC_OS05G28520-cb001 = tested on: LOC_OS05G28520-cb001
How it was run: as §1

LOC_OS05G30820-cb001 = tested on: LOC_OS05G30820-cb001
How it was run: as §1

LOC_OS05G43570-cb004 = tested on: LOC_OS05G43570-cb004
How it was run: as §1

LOC_OS06G16330-cb003 = tested on: LOC_OS06G16330-cb003
LOC_OS06G16330-cb003, sequence (as listed by the source): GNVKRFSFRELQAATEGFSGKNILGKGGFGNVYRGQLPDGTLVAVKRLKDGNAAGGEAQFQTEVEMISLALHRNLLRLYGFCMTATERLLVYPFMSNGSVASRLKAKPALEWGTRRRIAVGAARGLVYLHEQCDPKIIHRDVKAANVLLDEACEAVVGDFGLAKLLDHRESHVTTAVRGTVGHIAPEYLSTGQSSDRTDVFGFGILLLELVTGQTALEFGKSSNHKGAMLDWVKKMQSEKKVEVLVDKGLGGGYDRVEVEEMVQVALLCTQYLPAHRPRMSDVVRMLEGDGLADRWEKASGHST
How it was run: as §1

LOC_OS06G22820-cb001 = tested on: T3, LOC_OS06G22820-cb001
T3 sequence (whole entry): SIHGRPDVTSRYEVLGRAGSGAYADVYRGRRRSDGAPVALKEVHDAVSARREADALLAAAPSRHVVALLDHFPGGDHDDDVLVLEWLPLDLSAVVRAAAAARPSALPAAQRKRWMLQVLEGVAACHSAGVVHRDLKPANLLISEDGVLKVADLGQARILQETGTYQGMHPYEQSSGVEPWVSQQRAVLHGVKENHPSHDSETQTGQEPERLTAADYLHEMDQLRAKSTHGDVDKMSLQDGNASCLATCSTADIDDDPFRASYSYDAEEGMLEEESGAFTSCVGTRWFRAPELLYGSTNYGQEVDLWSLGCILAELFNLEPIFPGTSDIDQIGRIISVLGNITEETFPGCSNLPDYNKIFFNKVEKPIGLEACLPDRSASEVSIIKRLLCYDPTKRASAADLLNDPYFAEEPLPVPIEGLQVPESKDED
How it was run: as §1

LOC_OS07G06570-cb004 = tested on: LOC_OS07G06570-cb004
How it was run: as §1

LOC_OS07G07230-cb001 = tested on: LOC_OS07G07230-cb001
How it was run: as §1

Structure (SMILES)	thermal shift delta Tm (LOC_OS02G45750-cb003)	thermal shift delta Tm (LOC_OS02G54510-cb004)	thermal shift delta Tm (LOC_OS03G04050-cb001)	thermal shift delta Tm (LOC_OS03G12390-cb001)	thermal shift delta Tm (LOC_OS03G27990-cb004)	thermal shift delta Tm (LOC_OS03G50450-cb001)	thermal shift delta Tm (LOC_OS03G50810-cb003)	thermal shift delta Tm (LOC_OS04G35114-cb001)	thermal shift delta Tm (LOC_OS04G38480-cb003)	thermal shift delta Tm (LOC_OS04G41100-cb001)	thermal shift delta Tm (LOC_OS04G57630-cb004)	thermal shift delta Tm (LOC_OS05G07850-cb002)	thermal shift delta Tm (LOC_OS05G16824-cb004)	thermal shift delta Tm (LOC_OS05G28520-cb001)	thermal shift delta Tm (LOC_OS05G30820-cb001)	thermal shift delta Tm (LOC_OS05G43570-cb004)	thermal shift delta Tm (LOC_OS06G16330-cb003)	thermal shift delta Tm (LOC_OS06G22820-cb001)	thermal shift delta Tm (LOC_OS07G06570-cb004)	thermal shift delta Tm (LOC_OS07G07230-cb001)
COc1cc(Nc2ncc3c(n2)-c2ccc(Cl)cc2C(c2c(F)cccc2OC)=NC3)ccc1C(=O)O [Alisertib (MLN8237)]	2.28 °C	4.54 °C	0.09 °C	0.11 °C	-0.26 °C	-0.33 °C	1.53 °C	2.39 °C	0.2 °C	0.09 °C	-0.1 °C	10.3 °C	5.74 °C	0.02 °C	0.19 °C	0.06 °C	2.21 °C	0.35 °C	0.77 °C	0.11 °C
COc1cc2c(N3CCN(C(=O)Nc4ccc(OC(C)C)cc4)CC3)ncnc2cc1OCCCN1CCCCC1 [Tandutinib (MLN518)]	1.37 °C	0.74 °C	0.9 °C	0.38 °C	0.28 °C	0.42 °C	0.95 °C	1.58 °C	1.79 °C	0.92 °C	2.05 °C	1.44 °C	0.72 °C	0.2 °C	0.16 °C	0.41 °C	-1.38 °C	0.3 °C	1.1 °C	0.38 °C
CCCCOc1c(C(=O)c2c(F)cc(C)cc2F)c[nH]c2nncc1-2	0.73 °C	0.14 °C	0.23 °C	2.18 °C	0.03 °C	-0.21 °C	0.46 °C	0.65 °C	0.81 °C	0.49 °C	0.1 °C	5.8 °C	-1.11 °C	-0.07 °C	0.47 °C	0.9 °C	0.88 °C	1.75 °C	0.61 °C	-0.1 °C
Cc1cc(CS(=O)(=O)c2ccccc2)cc(OCc2ccc(CN3CCC[C@@H]3CO)cc2)c1	-0.41 °C	0.16 °C	0.65 °C	-0.25 °C	0.41 °C	0.6 °C	0.23 °C	0.57 °C	0.83 °C	0.44 °C	0.05 °C	-0.44 °C	-3.52 °C	0.56 °C	0.38 °C	0.08 °C	-0.51 °C	0.68 °C	1.18 °C	0.08 °C
COc1ncc(-c2ccc3nccc(-c4ccnnc4)c3c2)cc1NS(=O)(=O)c1ccc(F)cc1F	1.38 °C	0.45 °C	0.9 °C	0.76 °C	0.69 °C	1.26 °C	1.09 °C	2.35 °C	1.39 °C	0.74 °C	0.93 °C	6.11 °C	2.11 °C	0.26 °C	0.47 °C	0.73 °C	2.61 °C	0.6 °C	0.86 °C	-0.21 °C
Cc1cc(CN2CCN(c3c(Br)cnc4nc(-c5ccc(N6CCN(C)CC6)cc5)[nH]c34)CC2)no1	11.1 °C	0.56 °C	0.42 °C	2.08 °C	1.47 °C	4.97 °C	4 °C	3.09 °C	2.28 °C	0.48 °C	1.11 °C	8.75 °C	3.92 °C	1.16 °C	0.38 °C	0.18 °C	5.31 °C	0.11 °C	1.11 °C	1.28 °C
COc1cc(Nc2ncc(F)c(Nc3ccc4c(n3)NC(=O)C(C)(C)O4)n2)cc(OC)c1OC	6.19 °C	4.62 °C	0.45 °C	9.67 °C	2.62 °C	10.5 °C	5.15 °C	2.97 °C	4.12 °C	0.74 °C	1.55 °C	13.2 °C	12.2 °C	0.56 °C	1.19 °C	0.37 °C	12.2 °C	0.02 °C	0.43 °C	0.41 °C
Cc1cc(N2CCOCC2)cc2[nH]c(-c3c(NC[C@@H](O)c4cccc(Cl)c4)cc[nH]c3=O)nc12	3.33 °C	2.85 °C	0.49 °C	5.81 °C	1.27 °C	4.61 °C	3.54 °C	4.79 °C	-0.48 °C	0.77 °C	-0.02 °C	9.39 °C	5.37 °C	1.06 °C	0.82 °C	0.65 °C	4.87 °C	0.56 °C	-0.16 °C	0.74 °C
C=CCc1ccc(O)c(-c2ccc(O)c(CC=C)c2)c1 [Honokiol]	-0.57 °C	0.26 °C	0.72 °C	-0.04 °C	0.52 °C	0.5 °C	0.47 °C	0.36 °C	1.32 °C	0.48 °C	0.34 °C	0.49 °C	1.45 °C	0.24 °C	0.69 °C	0.62 °C	0.47 °C	0.7 °C	0.49 °C	-0.78 °C
CC(C)(O)CNc1ncc(-c2ccnc(Nc3ccncc3)n2)c(CC2CC2)n1 [VPS34 inhibitor 1 (Compound 19, PIK-III analogue)]	2.27 °C	0.29 °C	0.5 °C	0.77 °C	0.32 °C	0.37 °C	0.9 °C	1.51 °C	1.97 °C	0.43 °C	0.13 °C	6.5 °C	2.61 °C	0.38 °C	0.25 °C	0.5 °C	3.99 °C	0.4 °C	1.83 °C	0.44 °C
C[C@@H]1COC(Nc2ccc3ncnc(Nc4ccc(OCc5nccs5)c(Cl)c4)c3c2)=N1 [Varlitinib]	1.53 °C	0.27 °C	0.48 °C	0.13 °C	0.32 °C	0.46 °C	0.41 °C	1.59 °C	1.56 °C	0.59 °C	1.38 °C	3.96 °C	-3.4 °C	0.54 °C	0.94 °C	0.53 °C	1.46 °C	0.8 °C	0.43 °C	0.26 °C
